SMILES strings stand for the structures. Values joined by “and” are separate entries in the source; they are usually repeats but may differ in a detail not shown here. Equal values may be shown once. Hit rate of the full screen: of about 16,000 compounds, about 5,700 (36%) were called active. Not shown: some 24% with an inconclusive outcome. This is one part of the list. Unmarked numbers belong to inactive results. The call rests on the fitted dose curve; in most records, active means well fitted curve in the direction sought with a large enough effect; inconclusive means small, poorly fitted or top-dose-only effect, or effect the other way; inactive means no such curve, though single readings can be large or run the other way.
On the % scale 0 is the no-effect control and ±100 the full control effect.

The test deals with Cytochrome P450 1A2 (Homo sapiens) (UniProt P05177). Kind of test: Cytochrome panel assay with activity outcomes. The settings on record: recombinant CYP, pro-luciferin dealkylation, luminescence, p450-cyp1a2; series mostly up to 57.1 µM; activity, negative = inhibition: at the top concentration.
Chain of Cytochrome P450 1A2 (Homo sapiens) (P05177 whole entry, looked up): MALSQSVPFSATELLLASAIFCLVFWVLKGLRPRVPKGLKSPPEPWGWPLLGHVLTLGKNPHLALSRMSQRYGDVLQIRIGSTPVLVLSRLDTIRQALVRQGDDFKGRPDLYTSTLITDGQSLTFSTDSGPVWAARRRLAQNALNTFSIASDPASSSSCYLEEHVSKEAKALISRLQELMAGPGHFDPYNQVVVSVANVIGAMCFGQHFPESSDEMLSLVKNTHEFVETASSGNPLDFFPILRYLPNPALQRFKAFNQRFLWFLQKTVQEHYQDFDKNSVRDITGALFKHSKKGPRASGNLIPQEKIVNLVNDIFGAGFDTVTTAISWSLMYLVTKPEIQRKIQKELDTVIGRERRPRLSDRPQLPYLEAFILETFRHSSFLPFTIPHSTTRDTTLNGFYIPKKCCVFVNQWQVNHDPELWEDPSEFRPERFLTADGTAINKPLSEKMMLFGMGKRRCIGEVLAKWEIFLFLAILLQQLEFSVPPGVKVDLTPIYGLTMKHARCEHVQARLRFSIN
As for `CC(C)(C)NC(=O)CSc1nnc(Cc2ccc3c(c2)OCO3)n1C1CCCCC1`, the “activity, negative = inhibition” value was -16.8%. On the same count and under the same terms, next, `CC(=O)NC1(c2cccc(F)c2)CCN(CC(=O)NC(C)C)CC1`: 21.3%. In general, AC50 refers to the concentration giving half of the maximal activity seen. `O=C(c1cccc(F)c1)N1CCC2(CCCN(Cc3ccccc3)C2)CC1`: the “activity, negative = inhibition” value was 10.3%. On the same count and under the same terms, next, `CCOC(=O)O[C@]1(C(=O)COC(=O)CC)CC[C@@H]2[C@@H]3CCC4=CC(=O)C=C[C@@]4(C)[C@H]3[C@H](O)C[C@]21C`: -16.4% [at 25.6 µM].

`CCN1CCN(c2nc3ccccc3nc2C(C#N)C(=O)OC2CCCCC2)CC1` (stereo not given): the “activity, negative = inhibition” value was -18.3%. As for `Cc1cc(C)n(-c2cc(N3CCN(C(=O)c4ccc(C(C)(C)C)cc4)CC3)ccc2[N+](=O)[O-])n1`, the “activity, negative = inhibition” value was -14.2%. Turning to `O=C(O)CC/C=C\CC[C@H]1[C@@H](N2CCCCC2)[C@@H](O)C[C@@H]1OCc1ccc(-c2ccccc2)cc1`, the “activity, negative = inhibition” value was 0.717%. On the same count and under the same terms, next, `Cn1c([N+](=O)[O-])cnc1CN1CCN(CCO)CC1`: 9.16% [at 2.29 µM].

`COCCCNC(=O)/C=C/c1cccc(Cl)c1`: the AC50 was 6.31 µM (active).

In the case of `CN(c1ccc(C(=O)NCc2ccccn2)cc1)S(C)(=O)=O`, the “activity, negative = inhibition” value was 10.6%. `O=c1cnc2cnc(Nc3ccccc3)nc2n1Cc1ccc(F)cc1`: the AC50 was 1 µM (active).

`C[C@@H](c1ccccc1)N1C(=O)[C@H]2[C@H]3[C@H](O)[C@H](O)C/C(=N/OC[C@@H](O)COCc4ccco4)[C@H]3CC[C@@H]2C1=O`: the activity, negative = inhibition is -3.98% [at 11.4 µM]. Same read-out and setting: next, `C[C@@H]1/C=C\CC(=O)OC[C@H]2O[C@@H](C=C[C@@H]2O)[C@H](C)/C=C\CC(=O)OC[C@H]2O[C@H]1C=C[C@@H]2O`: 7.11% [at 11.4 µM]; `CC(C)NC(=O)N1CCN(c2ccncc2S(=O)(=O)N2CCOCC2)CC1`: -4.14%; `C[C@@H](c1ccccc1)N1C(=O)[C@H]2[C@@H]3[C@H](O)[C@H](O)CC(=O)[C@H]3CC[C@H]2C1=O`: 6.67% [at 11.4 µM] and -2.18% [at 11.4 µM].

With `O=C(CCc1ccccc1)NNC(=O)c1ccco1`, the “activity, negative = inhibition” value was 7.32%. On the same count and under the same terms, next, `CCn1c(CCNC(=O)c2ccccc2Cl)n[nH]c1=S`: -1.57%.

With `C[C@@]12CCC(=O)C=C1CC[C@H]1[C@@H]2[C@@H](O)C[C@]2(C)[C@@H]1CC[C@@]2(O)C(=O)COC(=O)C1CCCC1`, the activity, negative = inhibition was -13.3% [at 11.4 µM]. Regarding `CCCn1c(-c2cccs2)nc2nc3ccccc3nc21`, the AC50 is 1.78 µM (active).

In the case of `CC(C)N=c1scc(-c2ccco2)n1/N=C/c1ccc(O)c(O)c1`, the AC50 is 15.8 µM (active).

Turning to `O=C(O)CSCNC(=O)CC12CC3CC(CC(C3)C1)C2`, the “activity, negative = inhibition” value was -1.39%. For `Nc1nc(N)c2nn(-c3ccc(C(=O)O)cc3)nc2n1`, the activity, negative = inhibition was -13.4% [at 2.29 µM]. Still for that read-out and setting: as for `NCCCc1c(-c2ccccc2)nc(N)[nH]c1=O`, the figure is 9.63% [at 11.4 µM]. For `CCN(CC)CCOC(=O)[C@@H](c1ccccc1)C1CCCCC1`, the AC50 was 1.26 µM (active).

For `COc1ccc(OC)c(Nc2nc(-c3sc(NC(=O)c4ccccc4)nc3C)cs2)c1`, the “activity, negative = inhibition” value was -16%.

In the case of `C=C[C@@]1(C)CC(=O)[C@@]2(O)[C@@]3(C)[C@@H](O)CCC(C)(C)[C@@H]3[C@H](OC(=O)CCN(C)C)[C@H](OC(C)=O)[C@@]2(C)O1`, the “activity, negative = inhibition” value is 3.28%. In the case of `COC(=O)[C@@]1(Cc2ccccc2)[C@H]2c3cc(C(=O)N4CCCC4)n(Cc4cc(F)cc5c4OCOC5)c3C[C@H]2CN1C(=O)c1ccccc1`, the “activity, negative = inhibition” value was -17.1%.

In the case of `CCCCNc1nc(-c2ccccc2)c(C(=O)OCC)cc1C#N`, the AC50 was 4.47 µM (active). On the same count and under the same terms, next, `CN(C)c1ccc(/C=C2/C(=O)Nc3ccccc32)cc1`: 0.1 µM (active). With `Cc1nnsc1SC(C)C(=O)O` (stereo not given), the “activity, negative = inhibition” value was 4.28%. Take `Cn1c(=O)c2[nH]c(CCCc3ccc([N+](=O)[O-])cc3)nc2n(C)c1=O`: the activity, negative = inhibition is -18.9% [at 11.4 µM]. Take `O=C(O)[C@@H](O)Cc1ccccn1`: the activity, negative = inhibition was -9.06% [at 11.4 µM]. On the same count and under the same terms, as for `CCOC(=O)C1(S(=O)(=O)c2ccccc2)CCN(Cc2ccccc2)CC1`, the figure is -10.4%; as for `Cn1sc(NC(=O)c2ccccc2)nc1=O`, -23%.

Consider `O=C(Nc1cccc(OC(=O)c2cccnc2)c1)c1cccnc1`, for which the AC50 was 7.08 µM (active). Still for that read-out and setting: as for `O=C(NC1CCCCC1)c1sc(=S)n2c1[nH]c(=O)c1ccccc12`, the figure is 3.16 µM (active). On to `COCCn1c(=O)c(-c2cccc(Cl)c2)nc2cncnc21`, for which the AC50 was 0.631 µM (active). Same read-out and setting: as for `C=CCNC(=O)c1ccc2nc(-c3ccccc3)c(-c3ccccc3)nc2c1`, the figure is 15.8 µM (active). As for `CCn1c(SCC(=O)N2CCOCC2)nc2oc3c(Cl)cc(Cl)cc3c(=O)c2c1=O`, the AC50 is 12.6 µM (active). Consider `COc1ccccc1CNc1ncncc1-c1ccc2c(c1)OCO2`, for which the AC50 was 0.158 µM (active).

Take `Cc1cccc(CNc2ncnc3ccc(-c4ccc5c(c4)OCO5)cc23)c1`: the AC50 is 0.501 µM (active). For `O=c1cnc2cnc(Oc3cccc(Cl)c3)nc2n1Cc1ccc(F)cc1`, the AC50 was 15.8 µM (active). As for `O=C(O)c1cc(-c2ccc(-c3ccc(-c4cc(C(=O)O)c5cc(Cl)ccc5n4)cc3)cc2)nc2ccc(Cl)cc12`, the activity, negative = inhibition was -18.1% [at 2.29 µM]. On the same count and under the same terms, next, `COc1cc(C=O)ccc1OCCCOc1ccccc1C(=O)O`: -8.32%.

For `CCOC(=O)c1c(-c2ccccc2)nc2ccc(Cl)cn12`, the AC50 is 2.51 µM (active). On to `CCCCCCCCCCCCCCC/C=C\[C@H](O)[C@@H](NC(=O)CCCCCCCCCCCCC)OC` (tested in a mixture with another compound), for which the “activity, negative = inhibition” value is -7.38%. For the compound `Cc1noc(C)c1C(=O)N1CCC2(CCN(Cc3nccs3)CC2)CC1`, the AC50 is 12.6 µM (active). `O=C(Nc1nccs1)C1Cc2ccccc2CN1S(=O)(=O)c1ccc(F)cc1` (stereo not given): the AC50 is 2.24 µM (active).

For the compound `CN(C)c1nc(NCc2ccccc2)nc(N/N=C/c2ccc(Cl)cc2Cl)n1`, the “activity, negative = inhibition” value is -11.9%. On the same count and under the same terms, as for `Cn1c(=O)n2n(c1=O)[C@H]1[C@H](O)[C@H]3O[C@@H]3/C(=N/OC[C@@H](O)COCc3ccco3)[C@@H]1CC2`, the figure is 2.55% [at 11.4 µM]. Regarding `CCOc1ccc2[nH]c(=O)c(CN(CCc3ccccc3)C(=O)N3CCCC3)cc2c1`, the AC50 is 14.1 µM (active). Still for that read-out and setting: as for `O=C(CSC1=NCCS1)N1CCN(c2ccc(Cl)cc2)CC1`, the figure is 14.1 µM (active). The same measure, in the same setting: as for `CNc1ccnc(-c2ccccc2C)n1`, the figure is 5.01 µM (active). Regarding `CN(C)CCNS(=O)(=O)N(C)C`, the activity, negative = inhibition was -3% [at 11.4 µM]. On the same count and under the same terms, next, `CCN1C(=O)[C@H]2[C@H]3[C@H](O)[C@H](O)C/C(=N/OCC[C@H]4C=C[C@H](OC(C)=O)[C@@H](COC(C)=O)O4)[C@@H]3CC[C@@H]2C1=O`: -1.02% [at 11.4 µM]; `CSCCC(NC=C1C(=O)OC(C)(C)OC1=O)C(=O)O` (stereo not given): 2.08%. On the same count and under the same terms, next, `C=CCNC(=O)c1cccn1-c1ccsc1C(=O)OC`: -26.4%. Still for that read-out and setting: next, `NCCC(=O)O`: -20.8%; `CCc1cc2c(=O)c(-c3nc4ccccc4n3C)c(C)oc2c(CN(CC)CC)c1O`: -17.4%. For the compound `Cc1ccc(-n2c(O)c(/C=N/n3cnnc3)c3ccccc3c2=O)cc1`, the AC50 is 17.8 µM (active). For the compound `Nc1ccc(C(=O)C[C@H](N)C(=O)O)cc1O`, the activity, negative = inhibition was -4.16% [at 11.4 µM]. Consider `CCN(CC)CCCNC(=O)CC1Sc2ccccc2NC1=O` (stereo not given), for which the “activity, negative = inhibition” value is -13.3%.

As to `CCN1CCN(C(=S)c2ccc(Br)cc2)CC1`, the AC50 was 15.8 µM (active). On to `O=C(Oc1ccccc1[N+](=O)[O-])c1cccnc1`, for which the AC50 was 20 µM (active). On the same count and under the same terms, as for `CNCCCCCCCCSc1nc(C(C)C)ccc1C(=O)c1cccs1`, the figure is 31.6 µM (active).

Take `CC(C)Oc1ccc(C2CC(=O)NC3=C2C(=O)CCC3)cc1` (stereo not given): the “activity, negative = inhibition” value was -14.5%.

`COc1ccc(S(=O)(=O)N(CCc2ccccc2)CC(=O)N2CCOCC2)cc1`: the “activity, negative = inhibition” value is -25.1%. Consider `CN(C)c1ncc2nc(CCc3ccccc3)c(=O)n(CCC#N)c2n1`, for which the AC50 was 2 µM (active).

Take `COc1ncc2nc(-c3cn(C)c4ccccc34)c(=O)n(C)c2n1`: the AC50 is 1 µM (active). As to `CCN(CC)CCNC(=O)c1ccc(Cl)c(S(=O)(=O)Nc2ccccc2OC)c1`, the “activity, negative = inhibition” value was -18.8%. As for `CNC(=O)[C@@H]1O[C@@H](n2cnc3c(NCc4ccc(N)cc4)ncnc32)[C@@H](O)[C@H]1O`, the “activity, negative = inhibition” value is 1.3%.

Consider `COc1cccc(-c2[nH]nc3c2C(c2ccc(C)o2)C(C#N)=C(N)O3)c1` (stereo not given), for which the AC50 is 1.58 µM (active). Take `O=C(c1cnccn1)N1CCC[C@@]2(CCN(c3ncccn3)C2)C1`: the “activity, negative = inhibition” value was -14.5%. On the same count and under the same terms, as for `O=c1[nH]cc(CS(=O)(=O)Cc2c[nH]c(=O)[nH]c2=O)c(=O)[nH]1`, the figure is -24.4% [at 11.4 µM]. On to `CN(NC(=O)NN)c1ncc(C(F)(F)F)cc1Cl`, for which the half-maximal activity concentration (AC50) was 14.1 µM (active). Same read-out and setting: next, `CN(C)S(=O)(=O)c1ccc2c(c1)/C(=C/c1cc3c([nH]1)CCCC3)C(=O)N2`: 0.316 µM (active). Regarding `Cc1c(Cl)c(S(N)(=O)=O)cc(S(N)(=O)=O)c1NC(=O)c1ccc(Cl)cc1`, the “activity, negative = inhibition” value was -2.26% [at 11.4 µM]. Take `O=C(CCOc1ccccc1)Nc1ccccc1`: the AC50 is 8.91 µM (active). `CCn1c(SCC(=O)c2ccccc2)nnc1-c1cccs1`: the AC50 was 3.55 µM (active).

As for `CCn1c(SCC(=O)N2CCN(S(=O)(=O)c3ccccc3)CC2)nnc1-c1cccs1`, the “activity, negative = inhibition” value was -26.8%. For the compound `COc1ccc(CO/N=C/c2c(C)[nH]c(=O)[nH]c2=O)cc1`, the AC50 is 22.4 µM (active). In the case of `O=C(O)[C@@H](O)[C@@H](O)[C@H](O)[C@H](O)CO`, the activity, negative = inhibition was -5.55% [at 2.29 µM]. Turning to `Cn1nc(C(F)(F)F)c(/C=N/OCc2c(Cl)cccc2Cl)c1Cl`, the AC50 is 1.26 µM (active).

Regarding `C/C(CCN1CCCCc2nc(C)c(C)cc21)=N\O[C@@H](C)c1cc(-c2c(C)cc(C)cc2C)no1`, the activity, negative = inhibition is 2.23% [at 11.4 µM]. As for `O=Nc1c(O)n(Cc2ccc(Cl)cc2)c2ccccc12`, the AC50 was 14.1 µM (active). Regarding `COc1ccc(CNC(=O)Cc2csc(Nc3nc(=S)[nH]c4ccccc34)n2)cc1`, the AC50 was 4.47 µM (active). On to `C=C(CC1([C@@H](NP(=O)(c2ccccc2)c2ccccc2)[C@H]2C[C@@H]2CCCC)CC1)c1ccccc1`, for which the “activity, negative = inhibition” value was -15.8%. For `Fc1ccc2c(c1)C1C=CCC1C(c1cc3c(cc1Br)OCO3)N2` (stereo not given), the AC50 is 0.891 µM (active). Take `CC(C)(C)C1CCC(OCC(O)CN2CCN(c3ccccc3)CC2)CC1` (stereo not given): the “activity, negative = inhibition” value is -2.29%. For the compound `CC(=O)N(CC(=O)O)c1ccccc1C(=O)O`, the “activity, negative = inhibition” value is 1.47%.

The record behind these values is PubChem BioAssay AID1851 (National Center for Advancing Translational Sciences (NCATS), 2009).
